± gives the standard deviation.
Key:
Conditions in all cases: modulator concentration 10 µM
[1] = system: RAW-Dual (murine macrophage reporter line); test: NF-kB reporter (SEAP) activity fold change vs agonist alone; higher = enhanced NF-kB activity
Procedure, shortened: (§1)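 In 384-well plates holding 50 000 RAW-Dual murine macrophage reporter cells per well, compound at 10 μM final was pre-incubated for 1 hour at 37 °C, after which a PRR agonist was added overnight. Supernatant SEAP read with QUANTI-Blue at 620 nm absorbance reported NF-κB, and Lucia luciferase read with QUANTI-Luc luminescence reported IRF. Fold change values come from dividing each reporter signal by the mean of agonist-only control wells on the same plate, averaged over replicate plates with propagated errors.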

[2] = system: RAW-Dual (murine macrophage reporter line); test: IRF reporter (Lucia luciferase) activity fold change vs agonist alone; higher = enhanced IRF activity
Procedure, shortened: as §1

[3] = system: RAW-Dual (murine macrophage reporter line); test: viability score (confluency relative to resting cells, overnight) (fraction); higher = more viable, active = viable (0.7 or more)
Procedure, shortened: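 In 384-well plates, RAW-Dual macrophages received compound at a final 10 μM overnight. Two confluency masks were then made with IncuCyte software from IncuCyte images of all imaged wells. The viability score is defined as confluency relative to resting cells. Passing the cutoff required both masks to lie above 70% of resting cells.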

[4] = agonist: CpG ODN 1826 0.5 ug/mL

Row | Compound | NF-kB reporter [1, 4] | NF-kB reporter ([1]; agonist: LPS 0.1 ug/mL) | NF-kB reporter ([1]; agonist: MPLA […]) | IRF reporter ([2]; agonist: 3'3'-cGAMP 10 ug/mL) | IRF reporter ([2]; agonist: LPS 0.1 ug/mL) | IRF reporter ([2]; agonist: MPLA […]) | viability score [3]
1 | C=C1C(=O)O[C@@H]2[C@H]3O[C@]3(C)CC/C=C(\C)CC[C@@H]12 [Prestw-550] | 0.314 ± 0.019 | 0.312 ± 0.036 | 0.108 ± 0.0071 | 0.0909 ± 0.0037 | 0.0437 ± 0.0043 | 0.0367 ± 0.005 | 0.495 (inactive)
2 | OCC1OC(Oc2ccc(O)cc2)C(O)C(O)C1O (configuration not stated) | 1.23 ± 0.3 | 0.965 ± 0.069 | 1.02 ± 0.08 | 0.891 ± 0.049 | 1.14 ± 0.2 | 1.2 ± 0.11 | 1 (active)
3 | O=c1oc2c3c4c(cc2cc1-c1nnc(-c2ccccc2)o1)CCCN4CCC3 | 1.01 ± 0.12 | 1.04 ± 0.1 | 0.98 ± 0.058 | 1.02 ± 0.058 | 1.41 ± 0.17 | 1.04 ± 0.069 | 1.01 (active)
4 | CCCCCCOc1ccc(N2C(=O)CC(N3CCN(Cc4ccc5c(c4)OCO5)CC3)C2=O)cc1 (configuration not stated) | 0.919 ± 0.073 | 1.07 ± 0.075 | 0.9 ± 0.055 | 0.929 ± 0.032 | 1.38 ± 0.17 | 1.32 ± 0.12 | 0.991 (active)
5 | O=C(/C=C/c1cccc(S(=O)(=O)Nc2ccccc2)c1)NO | 2.21 ± 0.11 | 1.73 ± 0.14 | 2.67 ± 0.12 | 0.0696 ± 0.0082 | 0.285 ± 0.017 | 0.404 ± 0.12 | 0.0713 (inactive)
6 | CN(C)[C@@H]1C(O)=C(C(N)=O)C(=O)[C@@]2(O)C(O)=C3C(=O)c4c(O)ccc(Cl)c4[C@@H](O)[C@H]3C[C@@H]12.Cl | 1.29 ± 0.098 | 0.965 ± 0.055 | 1.17 ± 0.038 | 0.728 ± 0.048 | 0.971 ± 0.068 | 0.828 ± 0.12 | 0.984 (active)
7 | CSc1nc2ccc(Nc3nc(N4CCCC4)nc(N4CCCC4)n3)cc2s1 | 0.838 ± 0.086 | 0.962 ± 0.06 | 1.05 ± 0.096 | 0.906 ± 0.043 | 1.31 ± 0.13 | 1.55 ± 0.15 | 1.02 (active)
8 | COc1ccc(-c2nc(CNC(=O)C3CCN(c4cc(C5CC5)ncn4)CC3)cs2)cc1 | 0.957 ± 0.066 | 1.4 ± 0.11 | 1.16 ± 0.05 | 1.05 ± 0.062 | 1.24 ± 0.14 | 1.29 ± 0.25 | 1 (active)
9 | COc1cc(C(=O)Nc2ccc(-c3ccc(N4CCC(C)CC4)nn3)cc2)cc(OC)c1OC | 0.862 ± 0.1 | 0.879 ± 0.073 | 0.754 ± 0.12 | 1.02 ± 0.087 | 1.26 ± 0.11 | 1.59 ± 0.12 | 0.913 (active)
10 | Cc1nc2ccc(Cl)cn2c(=O)c1NC(=O)c1c(F)cccc1Cl | 0.78 ± 0.034 | 1.05 ± 0.11 | 0.96 ± 0.083 | 1.05 ± 0.049 | 1.09 ± 0.25 | 1.2 ± 0.41 | 0.965 (active)
11 | CC(C)C(C(=O)Nc1ccc(F)cc1)N1C(=O)c2ccccc2C1=O (configuration not stated) | 0.911 ± 0.079 | 1.06 ± 0.086 | 0.935 ± 0.077 | 0.957 ± 0.033 | 1.09 ± 0.15 | 0.943 ± 0.058 | 1.02 (active)
12 | COc1cc(C=C2NC(=O)NC2=O)cc(I)c1OCc1ccccc1 | 0.986 ± 0.082 | 1.09 ± 0.066 | 0.93 ± 0.098 | 1.05 ± 0.025 | 1.37 ± 0.15 | 1.12 ± 0.23 | 1.01 (active)
13 | COc1ccc(CCNC(=O)NCc2nnc3n2CCC(C(F)(F)F)C3)cc1 (configuration not stated) | 0.951 ± 0.067 | 1.02 ± 0.088 | 0.947 ± 0.072 | 1.05 ± 0.072 | 1.17 ± 0.07 | 1.12 ± 0.23 | 1.01 (active)
14 | Brc1ccc(-c2cc(-c3ccccc3)nc(N3CCCCC3)n2)cc1 | 0.951 ± 0.2 | 1.1 ± 0.092 | 1 ± 0.079 | 0.859 ± 0.03 | 1.17 ± 0.11 | 1.33 ± 0.15 | 1 (active)
15 | COC(CNC(=O)c1cccc(Br)c1)c1ccccc1C (configuration not stated) | 0.649 ± 0.056 | 0.999 ± 0.097 | 0.873 ± 0.04 | 0.832 ± 0.032 | 0.96 ± 0.1 | 0.901 ± 0.21 | 1 (active)
16 | COC(=O)C1=C(C)N(c2ccc(F)cc2)C(=O)C1 | 1 ± 0.092 | 0.811 ± 0.08 | 0.813 ± 0.071 | 0.516 ± 0.025 | 0.865 ± 0.068 | 0.505 ± 0.065 | 1.01 (active)
17 | O=C1c2ccccc2-c2nc3ccccc3n21 | 0.969 ± 0.17 | 1.24 ± 0.11 | 1.14 ± 0.12 | 0.983 ± 0.033 | 1.05 ± 0.21 | 1.28 ± 0.16 | 0.856 (active)
18 | Cc1ccc(-c2cc(C(F)(F)F)nn2-c2ccc(S(N)(=O)=O)cc2)cc1 | 0.337 ± 0.026 | 0.481 ± 0.03 | 0.59 ± 0.078 | 1.1 ± 0.091 | 0.848 ± 0.052 | 0.984 ± 0.087 | 0.183 (inactive)

Row | Compound | NF-kB reporter [1, 4] | NF-kB reporter ([1]; agonist: LPS 0.1 ug/mL) | NF-kB reporter ([1]; agonist: MPLA […]) | IRF reporter ([2]; agonist: 3'3'-cGAMP 10 ug/mL) | IRF reporter ([2]; agonist: LPS 0.1 ug/mL) | IRF reporter ([2]; agonist: MPLA […]) | viability score [3]
19 | CCSc1nnc(NC(=O)Cc2ccc([N+](=O)[O-])cc2)s1 | 1.04 ± 0.21 | 1.02 ± 0.085 | 0.96 ± 0.097 | 0.926 ± 0.026 | 1 ± 0.096 | 1.07 ± 0.12 | 1 (active)
20 | COc1ccc(CC(=O)Nc2nc(CSCc3ccc(F)cc3)cs2)cc1 | 0.968 ± 0.057 | 1.06 ± 0.081 | 1.08 ± 0.069 | 0.832 ± 0.036 | 0.981 ± 0.045 | 0.968 ± 0.1 | 0.941 (active)
21 | COc1ccc(C2=CC(c3cc(OC)c(OC)c(OC)c3)n3ncnc3N2)cc1 (configuration not stated) | 1.26 ± 0.087 | 1.08 ± 0.066 | 1.22 ± 0.087 | 1.15 ± 0.047 | 1.07 ± 0.07 | 1.27 ± 0.15 | 0.985 (active)
22 | CSC1CCN(C(=O)Nc2ccc(C)c(C)c2)C1 (configuration not stated) | 1.03 ± 0.38 | 0.953 ± 0.11 | 0.985 ± 0.063 | 0.906 ± 0.038 | 0.954 ± 0.17 | 1.09 ± 0.11 | 0.999 (active)
23 | COC(=O)C1C(c2ccccc2)C(C(=O)Oc2ccc(C(C)=O)cc2)C1c1ccccc1 (configuration not stated) | 0.895 ± 0.069 | 0.939 ± 0.046 | 1.16 ± 0.1 | 0.908 ± 0.06 | 1.17 ± 0.1 | 1.28 ± 0.15 | 1.02 (active)
24 | CCN(CC)CCN1C(=O)C(O)=C(C(=O)c2ccc(C)cc2)C1c1ccccc1 (configuration not stated) | 0.996 ± 0.078 | 0.974 ± 0.064 | 0.893 ± 0.041 | 0.827 ± 0.059 | 0.999 ± 0.11 | 0.896 ± 0.2 | 0.996 (active)
25 | CC(C=CC1=C(C)CCCC1(C)C)=CC=CC(C)=CC(=O)O | 1.29 ± 0.11 | 0.943 ± 0.078 | 1.01 ± 0.1 | 0.568 ± 0.031 | 1.1 ± 0.14 | 0.904 ± 0.19 | 0.986 (active)
26 | CC(C)(C)c1ccc(C(=O)Nc2nc3ccc([N+](=O)[O-])cc3s2)cc1 | 1.06 ± 0.085 | 1.05 ± 0.072 | 1 ± 0.035 | 1.04 ± 0.23 | 0.986 ± 0.074 | 1.1 ± 0.11 | 1 (active)
27 | CCCCCN(CCCCC)C(=O)C(CCC(=O)[O-])NC(=O)c1ccc(Cl)c(Cl)c1 (configuration not stated) [Prestw-915] | 1.02 ± 0.064 | 0.954 ± 0.096 | 0.901 ± 0.064 | 1.1 ± 0.073 | 1.55 ± 0.17 | 1.29 ± 0.14 | 0.832 (active)
28 | CN(C(=O)c1cncc(F)c1)C1CN(c2ccc3nnc(C4CC4)n3n2)C1 | 0.937 ± 0.055 | 0.988 ± 0.078 | 0.83 ± 0.082 | 0.956 ± 0.087 | 0.991 ± 0.14 | 0.859 ± 0.4 | 1 (active)
29 | CN(Cc1cnc2nc(N)nc(N)c2n1)c1ccc(C(=O)NC(CCC(=O)O)C(=O)O)cc1 (configuration not stated) [Prestw-373] | 0.987 ± 0.24 | 0.701 ± 0.04 | 0.87 ± 0.072 | 0.614 ± 0.037 | 1.16 ± 0.19 | 1.01 ± 0.13 | 0.791 (active)
30 | COc1ccc(S(=O)(=O)N2CCC(c3ccccc3)S(=O)(=O)CC2)cc1Cl (configuration not stated) | 0.831 ± 0.2 | 1.08 ± 0.082 | 0.978 ± 0.065 | 0.708 ± 0.024 | 1 ± 0.15 | 1.21 ± 0.32 | 0.999 (active)
31 | Cn1cnc2c(F)c(Nc3ccc(Br)cc3F)c(C(=O)NOCCO)cc21 | 0.822 ± 0.071 | 0.65 ± 0.052 | 0.666 ± 0.04 | 0.777 ± 0.045 | 1.17 ± 0.23 | 1.35 ± 0.45 | 0.248 (inactive)
32 | C[C@@H](O)[C@H]1C(=O)N2C(C(=O)O)=C(SCCNC=N)C[C@H]12 [Prestw-519] | 1.17 ± 0.11 | 0.986 ± 0.13 | 0.951 ± 0.036 | 0.981 ± 0.043 | 0.96 ± 0.044 | 0.928 ± 0.092 | 0.994 (active)
33 | Cc1cc(C(=O)Nc2ccccc2S(C)(=O)=O)no1 | 1.17 ± 0.069 | 1.04 ± 0.08 | 0.992 ± 0.055 | 0.995 ± 0.056 | 1.04 ± 0.05 | 1.06 ± 0.15 | 1 (active)
34 | O=[N+]([O-])c1ccc(C=Nc2sc3c(c2-c2nc4ccccc4s2)CCCC3)cc1 | 0.94 ± 0.059 | 0.955 ± 0.059 | 0.983 ± 0.057 | 0.94 ± 0.04 | 1.2 ± 0.12 | 0.93 ± 0.089 | 1 (active)
35 | CCOc1ccc(-c2ccc(=O)n(CCNS(=O)(=O)CCc3ccccc3)n2)cc1 | 1.08 ± 0.081 | 1.22 ± 0.13 | 1.06 ± 0.083 | 1.2 ± 0.078 | 0.984 ± 0.07 | 1.3 ± 0.27 | 0.995 (active)
36 | CC(=O)NC(c1ccccc1)c1c(OC(=O)COc2ccccc2)ccc2ccccc12 (configuration not stated) | 0.73 ± 0.062 | 0.878 ± 0.049 | 0.714 ± 0.044 | 1.24 ± 0.062 | 0.987 ± 0.08 | 0.948 ± 0.12 | 1.01 (active)
